# Screening data deposited in PubChem by several laboratories.
# Rv3671c inh: inhibitors of M. tuberculosis serine protease Rv3671c; AID 2606; inhibition, % at 5.96 µM; P9WHR9; 0.048% of 320,000 active; in the data active = inhibition above about 38%;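 note: extracellular domain of Rv3671c used as enzyme; 0% = enzyme with DMSO and 100% = no enzyme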
# GDH-TPI inh: counter-screen for M. tuberculosis FBA inhibitors: GDH-TPI coupled enzymes; GDH-TPI coupled enzyme counterscreen, NADH absorbance; inhibition, % at 4.8 µM; 1.2% of 360,000 active; in the data active = inhibition above about 30%;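 note: 0% = DMSO wells and 100% = wells lacking the enzyme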
# Mtb betalactam: beta-lactam sensitization of Mtb H37Rv; M. tuberculosis H37Rv growth with meropenem, percent inhibition; inhibition, % at 25 µM; 0.27% of 330,000 active; call rule not given here;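 note: growth measured after seven days incubation then overnight dye step; 0% = bacteria only wells and 100% = bacteria with antibiotic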
# FadD28 binding: inhibitors of Mycobacterium tuberculosis FadD28 bisubstrate binding | 0.22% of 360,000 active | FadD28 bisubstrate probe binding, fluorescence polarization | inhibition, % at 12.5 µM | AID 588549; in the data active = inhibition above about 8.5%, passing the limit was not always enough; inconclusive = no clear call, values can overlap the other calls
# UGM FP inh: Mtb UDP-galactopyranose mutase inhibition. P9WIQ1. purified UGM, fluorescence polarization probe displacement. inhibition, % at 10 µM. 0.06% of 320,000 active. AID 504406; in the data active = inhibition above about 10%, passing the limit was not always enough; inconclusive = no clear call, values can overlap the other calls
# Mtb FBA inh: Mtb fructose-bisphosphate aldolase inhibition. AID 588726. purified M. tuberculosis FBA, fluorescence read-out. 2.3% of 360,000 active. P9WQA3. inhibition, % at 1 µM; in the data active = inhibition above about 27%;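 note: 0% = vehicle and 100% = reference inhibitor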
# Target sequence (P9WQA3 whole entry, looked up): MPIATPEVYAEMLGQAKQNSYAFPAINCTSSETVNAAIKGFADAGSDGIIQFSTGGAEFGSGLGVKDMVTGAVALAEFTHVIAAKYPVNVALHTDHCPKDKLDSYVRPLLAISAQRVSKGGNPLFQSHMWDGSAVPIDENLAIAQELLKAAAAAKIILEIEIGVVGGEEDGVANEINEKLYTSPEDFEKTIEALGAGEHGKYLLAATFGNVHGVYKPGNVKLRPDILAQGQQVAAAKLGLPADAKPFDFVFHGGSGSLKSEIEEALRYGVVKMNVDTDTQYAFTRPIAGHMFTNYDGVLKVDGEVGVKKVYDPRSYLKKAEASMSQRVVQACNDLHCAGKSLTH
# Numbers without * were called inactive; ? = inconclusive; / = no result shown. Sampled rows, rich in hits. Any-hit rate of the full collection: about 3.7%.
SMILES,Rv3671c inh,GDH-TPI inh,Mtb betalactam,FadD28 binding,UGM FP inh,Mtb FBA inh
CCOc1ccc(-c2c(C(=O)N/N=C/c3ccco3)nnn2-c2nonc2N)cc1,-12,43*,2,0,3,2
Cc1cc(N2CCOCC2)nc2ccccc12,-4,15,-8,-4,0,26
O=C(O)c1cccc(N/N=C/c2ccc(OC(F)(F)F)cc2)c1,-3,15,3,?,1,-1
C[C@H](NC(=O)c1nc[nH]c1C(=O)NC1CCNCC1)C(=O)OCc1ccccc1,3,/,0,/,1,/
C/C(=N\NC(=O)c1ccc(N2CCCC2=O)cc1)c1ccccc1,-3,-6,-5,/,2,0
O=C(CN1CCN(CC(=O)Nc2ccc3c(c2)OC2(CCCCC2)O3)CC1)Nc1cccc(F)c1,/,4,/,3,/,0
O=c1cc(CN2CCN(C/C=C/c3ccccc3)CC2)c2cc(O)c(-c3ccccc3)cc2o1,1,0,22,-5,-2,0
O=C1c2ccc3c4c(ccc(c24)C(=O)N1c1cccc(O)c1)C(=O)N(c1cccc(O)c1)C3=O,-7,35*,8,-3,0,3
COc1ccc(-c2nc(C#N)c(NCc3ccco3)o2)cc1,6,-2,42,-3,2,117*
O=C(N/N=C/C=C/c1ccco1)/C(=C/c1ccccc1)NC(=O)c1ccccc1,4,37*,1,-4,0,0
COc1ccc(C(=O)COC(=O)c2nn(C)cc2Cl)cc1,-2,4,3,-3,-3,5
CCOC(=O)CSC1=NC(=O)/C(=C\c2ccc(Cl)cc2)S1,-5,13,100,-1,2,4
COc1ccc2[nH]c(C(=O)N/N=C/c3ccc(OC)c(O)c3)cc2c1,13,49*,-2,-2,2,0
BrC(=C\c1ccccc1)/C=N/Nc1nc(N2CCOCC2)nc(N2CCOCC2)n1,-7,31*,53,-1,2,-1
CCN(C(=O)COC(=O)c1ccccc1NCCO)C1CCS(=O)(=O)C1 (stereo not drawn),3,3,0,-3,-1,129*
Cc1ccc(C(=O)NCCc2nnc3ccc(SCC(=O)N4CCCCC4)nn23)cc1,6,-6,-2,-4,-3,0
COc1cccc(C(=O)OCC(=O)NCc2ccc3c(c2)OCO3)c1OC,0,10,-11,-2,10*,3
O=C(NCCN1C(=O)S/C(=C\c2ccccc2F)C1=O)C1=COCCO1,5,42*,2,-2,-3,3
Cc1ccc(C(=O)Nc2nnc(C)s2)o1,3,22,7,-3,-2,-1
Cc1cc2oc(=O)cc(CN3CCN(C/C=C/c4ccccc4)CC3)c2cc1O,-3,35*,92,-1,-1,-2
N#C/C(=C(/O)COC(=O)CSc1ccc2ccccc2c1)c1nc2ccccc2[nH]1,-12,38*,84,-2,-1,2
CC1=C(C#N)c2nc(N)c(C#N)c(C)c2/C1=C\c1ccc(-c2ccccc2C(=O)O)o1,/,11,/,12*,/,-6
N#Cc1c(SCC(=O)Nc2ccc(Cl)cc2Cl)sc2c(O)cc(=O)[nH]c12,-14,33*,-4,0,3,1
O=C(N/N=C/c1ccncc1)c1ccc(NS(=O)(=O)c2cccs2)cc1,2,18,6,-5,1,-5
O=C1CSC(=S)N1/N=C/c1cc(Br)c(O)c(Br)c1,-124,21,4,3,-10,-20
SMILES,Rv3671c inh,GDH-TPI inh,Mtb betalactam,FadD28 binding,UGM FP inh,Mtb FBA inh
O=C(O)C1CCN(C(=O)CCN2C(=O)S/C(=C\c3ccccc3)C2=O)CC1,4,35*,-2,0,-2,-2
O=C(c1ccc(Br)cc1)N1CCN(c2ccccn2)CC1,/,-4,/,-1,/,0
O=C(O)CC1S/C(=N/N=C/c2ccc(-c3ccccc3[N+](=O)[O-])o2)NC1=O (stereo not drawn),-68,40*,2,0,-3,-5
CC(=O)c1ccc(-c2ccc(C(=O)N3CCC(C(N)=O)CC3)o2)cc1,-4,30,-8,0,5,118*
COc1cc(/C=N/Nc2nc(Nc3ccccc3)nc(-n3nc(C)cc3C)n2)cc(OC)c1OC,4,8,-2,-6,-1,1
N#C/C(=C\c1ccc(O)cc1)C(=O)NCc1ccccc1,-18,22,-6,1,3,0
